Screening results (PubChem)
ERG-DNA inh = blocks human ERG Ets domain binding to DNA; 370,000 tested, 0.028% active; Potency, µM (titrated, usually from 76.9 µM), inactives show at the top dose FP activity, negative = inhibition, most hits filed as inhibitors; fluorescence polarization, His-ERG Ets domain / labelled DNA; P11308; active means well fitted inhibition curve with a large enough effect in the polarisation, with a control signal flat; inconclusive means small, poorly fitted or top-dose-only effect, or effect the other way, or a change in a side signal; inactive means no such curve, though single readings can be large or run the other way; the % refers to the polarisation;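 further: polarization taken with two DNA probes labelled with fluorescein and Texas red; potency means the concentration at half of the fitted maximal effect; % of control where 0% means no effect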
Target sequence (P11308 whole entry, looked up, the tested form may be a part): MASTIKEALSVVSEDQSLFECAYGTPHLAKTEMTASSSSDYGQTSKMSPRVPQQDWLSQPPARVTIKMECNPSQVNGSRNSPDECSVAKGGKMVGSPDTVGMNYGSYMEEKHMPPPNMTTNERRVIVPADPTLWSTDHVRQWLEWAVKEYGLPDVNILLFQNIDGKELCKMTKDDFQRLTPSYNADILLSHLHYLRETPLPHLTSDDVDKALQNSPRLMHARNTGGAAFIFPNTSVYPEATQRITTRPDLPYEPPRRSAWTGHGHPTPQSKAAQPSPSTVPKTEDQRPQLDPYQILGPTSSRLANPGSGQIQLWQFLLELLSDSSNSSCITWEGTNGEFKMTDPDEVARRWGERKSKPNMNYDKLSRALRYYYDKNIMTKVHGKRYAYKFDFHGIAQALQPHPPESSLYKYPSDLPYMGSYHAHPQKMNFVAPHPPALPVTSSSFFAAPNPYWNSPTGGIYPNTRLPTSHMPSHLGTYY
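His-tagged ERG Ets domain (1 uM in the protein solution; 300mM KCl, 50mM Tris-HCl, 1mM EDTA, 1mM DTT, pH 7.5) received compound, then a probe mix of 5 nM fluorescein-DNA and 100nM Texas-615-DNA. Fluorescence polarization was read for both dyes.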
a7 integrin act = activators of alpha7 integrin expression for muscular dystrophy; 350,000 tested, 0.064% active; alpha7betagal myoblasts, beta-gal FDG fluorescence, 48 h; AID 624291; Potency, µM (series often up to 38.3 µM), without a hit: top-dose activation, most hits filed as activators;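 further: potency means the concentration at half of the fitted maximal effect; 100% = response of the positive control SU9516; nearly all actives have a fitted effect of over 60% in size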
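Alpha7betagal+/- myoblasts (passage 13) were plated 16-24 hr, then exposed to compounds (1:260 dilution of DMSO stock) for 48 hours at 37C. After MPER lysis, β-galactosidase reporter activity was read as FDG fluorescence (ex 480/em 540) after 30 minutes.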
RORgamma inh = blocks mouse ROR gamma transcriptional activity; P51450; Drosophila S2 Gal4-RORgamma UAS-luciferase reporter, 20 h; Potency, µM (highest dose often 53.6 µM), without a hit: top-dose activity change, negative = inhibition, actives largely listed as inhibitors; 310,000 tested, 5.4% active; further: potency means the concentration at half of the fitted maximal effect; on the % scale 0 is the no-effect control and ±100 the full control effect; nearly all actives have a fitted effect of over 60% in size
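In this cell-based reporter format, copper sulfate (700 uM final) drives Gal4–ROR gamma fusion expression from a metallothionein promoter in Drosophila Schneider cells; compounds preincubated 1 hr, reporter read after 20 hr at ambient temperature.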
VP16 counter = Gal4-VP16 reporter inhibition counter-screen; AID 2546; 310,000 tested, 3.5% active; Drosophila S2 Gal4-VP16 UAS-luciferase, luminescence, 20 h; Potency, µM (doses to about 53.6 µM), for inactives: top-dose activity, negative = inhibition, usual class: inhibitors;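 further: Gal4-VP16 expression switched on by copper sulfate through the metallothionein promoter; potency means the concentration at half of the fitted maximal effect; on the % scale 0 is the no-effect control and ±100 the full control effect; nearly all actives have a fitted effect of over 50% in size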
Giardia kill = kills Giardia lamblia; 340,000 tested, 0.15% active; activity change, % at 7.66 µM, hits read low; Giardia lamblia trophozoite viability; in the data active means activity change below about -80%; inconclusive means between about -30% and that limit;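 further: parasites exposed to compound for two days anaerobically before the ATP read; on the % scale 0 is the no-effect control and ±100 the full control effect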
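ATP-content bioluminescence gauges trophozoite survival. Cells (100/well) receive compound and incubate anaerobically for 48 hrs at 37 deg C; detection reagent follows for 15-30 min at room temperature.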
Numbers without * were called inactive; ? = inconclusive; · = not tested or not shown; ! = a repeat was not active; [ ] = remark or other dose. Many of the other results were omitted from the sample, so hits are more common in it than they were. Unless noted, the call rests on the fitted dose curve; in most records, active means well fitted curve in the direction sought with a large enough effect; inconclusive means small, poorly fitted or top-dose-only effect, or another doubt; inactive means no such curve, though single readings can be large; an effect the other way counts as inactive or inconclusive.

SMILES	ERG-DNA inh	a7 integrin act	RORgamma inh	VP16 counter	Giardia kill
Cc1[nH]n(-c2ccccc2)c(=O)c1/C=N/NC(=O)C(C)C	-3.9%	8.2%	6.31µM*	3.16µM*	-11.4
O=C(c1ccncc1)N1CCC[C@@]2(CCN(c3ccncc3)C2)C1	·	·	5.8%	-6.2%	·
Cc1cc(OCCCn2ccnc2)cc(C(C)C)c1	-1.2%	-6.5%	31.6µM*	-0.8%	-4.6
CCCCN1C(=O)C(=O)N(CC(=O)Nc2cc(Cl)ccc2OC)C1=O	-3.3%	18.8%	·	·	-8.4
Cc1ncc(CO)c(/C=N/NC(=O)c2ccc(Br)cc2)c1O	·	·	11.2µM*	?	·
CC(C)C[C@H](NC(=O)c1[nH]cnc1C(=O)Nc1ccccc1)C(=O)OC(C)(C)C	9.1%	-43.5%	5.01µM*	8.91µM*	-15.5
CCCC(=O)Nc1nnc(S(=O)(=O)N(C)Cc2ccc(Cl)cc2)s1	6.4%	·	·	·	·
Cc1c(C)c2cc(Cl)c(OCC(=O)Nc3ccccn3)cc2oc1=O	·	17.0%	·	·	·
CCOc1ccccc1C(=O)NCCNC(=O)c1ccccc1OCC	-9.1%	-24.3%	·	·	-11.5
N=c1ccn2c(n1)OC1C(O)[C@@H](CO)O[C@H]12 (stereo partly drawn)	·	·	·	·	8.2
COC(=O)c1ccc(Oc2coc3cc(OCc4ccc([N+](=O)[O-])cc4)ccc3c2=O)cc1	-2.3%	15.0%	-3.7%	2.0%	12.7
COc1ccc(N(C)S(=O)(=O)c2cccc(C(=O)NC3=NCCS3)c2)cc1	-0.6%	?	6.31µM*	?	-8.1
CCn1c(=O)cc(OCC(=O)N2CCN(c3ccccc3OC)CC2)c2ccccc21	-8.7%	·	·	·	·
Brc1ccc(-c2ccc(/C=N/Nc3nc(N4CCOCC4)nc(N4CCOCC4)n3)o2)cc1	-2.1%	-14.6%	-0.6%	1.9%	-17.7
NC(=O)c1ccccc1N/C=C/C(=O)c1ccc(F)cc1	-1.9%	17.8%	0.562µM*	?	-13.5
CC(C)(C)c1ccc(C(=O)NC(=S)N2CCCC2)cc1	-3.6%	20.5%	0.708µM*	0.891µM*	4.0
COc1ccc(/C=N/NC(=O)c2ccoc2C)cc1OC	-4.4%	15.5%	1.5%	11.1%	?
O=S(=O)(c1ccc(NC(=S)N/N=C/c2ccc(N3CCOCC3)cc2)cc1)N1CCOCC1	·	15.2%	?	6.31µM*	-12.9
O=C(CSc1nc(-c2ccccc2)c2ccccc2n1)Nc1ccc(F)cc1	-4.3%	·	·	·	·
CCCn1c(=O)c(-c2nc3ccccc3[nH]2)c(O)c2ccccc21	7.9%	-76.8%	0.501µM*	2µM*	-18.7
O=C(C1CCC(Cn2c(=S)[nH]c3ccccc3c2=O)CC1)N1CCOCC1 (stereo not drawn)	1.6%	-16.2%	11.2µM*	?	-7.0
O=C(CNC(=O)c1ccccc1Br)N/N=C/c1ccccc1O	-8.4%	-21.8%	3.16µM*	?	7.6
CN1CCCN(C(c2ccccc2)c2ccc(Cl)cc2)CC1 (stereo not drawn)	13.6%	·	10µM*!	-9.9%	11.9
O=C(CNC(=O)c1ccc2c(c1)OCO2)N/N=C/c1cc(Br)ccc1O	0.6%	-14.9%	20µM*	?	0.8
O=C1c2cccnc2-c2ncccc21	-1.3%	-9.8%	-9.6%	1.8%	-0.3
SMILES	ERG-DNA inh	a7 integrin act	RORgamma inh	VP16 counter	Giardia kill
c1ccc(-c2cn3c4c(sc3n2)CCCC4)cc1	-3.3%	?	3.55µM*	6.31µM*	?
CC(C)(C)NC(=O)C(=O)NNC(=O)c1ccc(C(C)(C)C)cc1	-8.4%	-11.4%	8.91µM*	?	-14.3
COc1ccc(-c2cnnc(N/N=C/c3ccc(C)o3)n2)cc1	0.7%	3.1%	5.01µM*	-9.4%	3.4
C=C1CCC2[C@](C)(CO)C(O)CC[C@]2(C)C1C/C=C1/C(=O)OCC1O (stereo partly drawn)	·	·	12.6µM*	-13.5%	·
FC(F)Oc1ccc(NC(=S)NC2CCCCCCC2)cc1	0.1%	1.8%	3.55µM*	10µM*	0.9
Cc1ccccc1/C=N/n1c(-c2ccccn2)n[nH]c1=S	-3.1%	10.4%	?	-18.3%	-5.2
CCN(Cc1ccccc1)S(=O)(=O)c1ccc(C(=O)N2CCN(c3nc4ccccc4s3)CC2)cc1	-5.6%	-17.2%	?	22.4µM*	12.0
CCOc1ccc(NC(=S)NC(=O)c2c(Cl)cnn2CC)c([N+](=O)[O-])c1	·	-24.8%	7.94µM*	?	-26.9
COc1ccc(NC(=S)N2CCN(Cc3ccc(C)cc3)CC2)cc1	8.4%	-9.1%	?	-4.3%	10.0
CCOc1cc(/C=N/Nc2nc(=O)[nH]nc2C)ccc1O	10.4%	15.2%	8.91µM*	-29.7%	9.5
Oc1ccc(Br)cc1-c1cc(-c2ccccc2F)[nH]n1	7.2%	-3.5%	1.78µM*	3.55µM*	8.1
CCOC(=O)c1cc(C(=O)OCC)cc(-n2cc(O)c(C(=O)OCC)n2)c1	-4.6%	-18.3%	?	11.2µM*	-3.9
CCOc1ccccc1CN1CCNC(=O)C1CC(=O)NCc1ccccn1 (stereo not drawn)	-13.2%	28.5%	11.2µM*	?	-10.6
COC(=O)Cc1ccc(NC(=S)NCc2ccccc2OC)cc1	3.0%	23.1%	8.91µM*	25.1µM*	-15.5
Cc1nc2sccn2c(=O)c1S(=O)(=O)Nc1ccc(N2CCOCC2)c(Cl)c1	-6.0%	21.4%	?	-29.3%	13.2
CC(NC(=O)CN(C)Cc1nc2ccccc2c(=O)[nH]1)c1ccccc1 (stereo not drawn)	-5.8%	-8.9%	5.2%	-4.9%	0.8
CC(=O)Nc1cccc(NC(=O)CCN2C(=O)c3ccccc3S2(=O)=O)c1	-3.8%	16.8%	·	·	9.1
Cc1cc(C)nc(N/N=C/c2ccccc2OCc2ccc(Cl)cc2)n1	-5.1%	0.1%	10µM*	?	4.5
CCNc1ncc2ncc(=O)n(Cc3ccc(F)cc3)c2n1	·	·	-1.3%	-10.5%	·
CCCC/C(C)=N/NC(=O)CN(c1ccc(Br)cc1)S(=O)(=O)c1ccccc1	-10.6%	-5.9%	10.7%	1.2%	-3.8
O=C(C[n+]1ccccc1)Nc1c(Cl)cc(Cl)cc1Cl	5.1%	-31.3%	?	?	-16.6
COc1cccc(CCNC(=O)CCCC(=O)c2ccccc2)c1	-4.1%	11.2%	7.4%	7.7%	2.9
CCCCCCCCCCOC(=O)Cn1c(COc2ccccc2C)[n+](C)c2ccccc21	6.2%	-50.2%	?	15.8µM*	17.6
CCOc1ccc(NC(=S)NC(=O)c2cncc(Br)c2)cc1	-16.5%	-8.0%	·	·	0.1
CCc1cc2c(=O)[nH]c(N3CCCC3)nc2s1	-7.4%	-2.1%	19.2%	0.1%	-16.9
Cc1ccc(C2=NC3(CCCCC3)NC2=S)cc1	-6.8%	15.3%	2µM*	3.98µM*	-14.1
Cc1cc(C)nc(N/N=C/c2ccccc2OCc2ccc(Br)cc2)n1	7.7%	10.2%	7.08µM*	?	-7.0
CC(C)N(Cc1nc(-c2ccc(Cl)cc2)no1)Cc1nccn1C	-3.9%	15.6%	5.01µM*	?	48.6
COc1ccc(NC(=O)C(=O)NCC(c2cccnc2)N2CCc3ccccc3C2)cc1 (stereo not drawn)	5.1%	·	·	·	·
